Data from PubChem BioAssay AID624172 (National Center for Advancing Translational Sciences (NCATS), 2012).
About 25 (0.007%) of roughly 380,000 compounds were called active. Calls follow the shape of the dose curve; as a rule, active = well fitted activation curve with a large enough effect; inconclusive = small, poorly fitted or top-dose-only effect; inactive = no such curve, though single readings can be large or run the other way. These entries were drawn from the full list. Square brackets hold non-standard residues; d marks the D form. Side chains are listed from the residue outwards. Peptide text beside a SMILES is read from it. * marks the point of attachment. X1 = CCC(C)C(N)C1=NC(C(=O)*)CS1; Orn = NCCC[CH](N)C(=O)O

Target: Glucagon-like peptide 1 receptor (Homo sapiens) (UniProt P43220)
Assay: qHTS of GLP-1 Receptor Agonists
Settings: HEK293 GLP-1R CRE-luciferase, luminescence, 4-6 h, cells express a hypersensitive GLP-1R form; series mostly up to 45.6 µM
Source text: The overall goal of this project was to develop a novel assay for discovering small molecule ligands for class B1 G protein-coupled receptors (GPCRs). Very few agonists (or inverse agonists) with generally weak activity for this entire group of physiologically important receptors are known to date. To establish proof-of-principle that this critical bottleneck can be overcome with a suitable screening approach, our studies focused on the class B1 receptor for glucagon-like peptide-1 (GLP-1R), a potential therapeutic target for diabetes and neurodegenerative disease.
The assay was developed in a "mix and measure" format using a cell-based functional readout. Toward this goal, stably transfected HEK293 cell clones were established that co-express (i) a cAMP-responsive luciferase reporter gene, and (ii) GLP-1Rs that upon ligand interaction either stimulate (agonists) or inhibit (inverse agonists) luciferase activity. In different cell lines to be used for screening, expressed GLP-1Rs are specifically optimized for high sensitivity detection of either weak agonists (hypersensitive receptor) or inverse agonists (constitutively active receptor mutant). In addition, control cell lines were developed that express either the cAMP-responsive reporter gene without recombinant GLP-1Rs (enabling initial exclusion of GLP-1R independent effects of candidate probes), or the reporter gene together with wild type GLP-1Rs (for confirmation of probe activity at this receptor), or the reporter gene in combination with the constitutively active orphan receptor GPR119 (enabling initial exclusion of GLP-1R independent inhibitory effects of candidate inverse agonists).
To that end, this assay was optimized for 1536-well format and screened against the MLSMR.
NIH Molecular Libraries Probe Production Network [MLPCN]
NIH Chemical Genomics Center [NCGC]
PI Name: Martin Beinborn, Tufts Medical Center
In a white solid 1536-well plate, 6 uL of cells are dispensed in DMEM without phenol red, 10% Nu serum, and 1% pen-strep medium. The plates are then incubated for 12 hours at 37 deg C at 5% CO2 before 23 nL of compounds are added. After a 4-6 hr incubation at37 deg C and 5% CO2, 3 uL of detection reagent are added and after a 12 min incubation at RT, a luminescent read is obtained on the ViewLux.

Glucagon-like peptide 1 receptor (Homo sapiens), sequence (P43220 whole entry, looked up): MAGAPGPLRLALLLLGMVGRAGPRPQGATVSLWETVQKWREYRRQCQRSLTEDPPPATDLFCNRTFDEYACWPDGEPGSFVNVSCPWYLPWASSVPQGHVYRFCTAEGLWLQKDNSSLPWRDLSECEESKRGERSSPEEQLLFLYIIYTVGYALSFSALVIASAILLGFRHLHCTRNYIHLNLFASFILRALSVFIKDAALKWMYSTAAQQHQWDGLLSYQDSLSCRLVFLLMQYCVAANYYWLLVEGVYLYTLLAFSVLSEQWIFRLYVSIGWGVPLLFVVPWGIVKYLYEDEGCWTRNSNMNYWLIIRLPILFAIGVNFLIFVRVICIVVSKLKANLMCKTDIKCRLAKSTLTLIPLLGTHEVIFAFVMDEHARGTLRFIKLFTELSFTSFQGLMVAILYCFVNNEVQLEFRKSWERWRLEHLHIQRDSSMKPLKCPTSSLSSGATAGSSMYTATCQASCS

Compound	outcome
CCc1cccc(NC(=O)CSc2nccn2C)c1	inactive
CO[C@H]1C[C@@H](O[C@@H]2[C@@H](C)O[C@@H](O[C@@H]3/C(C)=C/CC4C[C@@H](C[C@]5(C=C[C@@H](C)[C@H](C6CCCCC6)O5)O4)OC(=O)[C@@H]4C=C(C)[C@@H](O)[C@H]5OC/C(=C\C=C\[C@@H]3C)[C@]54O)C[C@H]2OC)O[C@@H](C)[C@@H]1O	inactive
CCC(C)C(N)C1=NC(C(=O)NC(CC(C)C)C(=O)NC(CCC(=O)O)C(=O)NC(C(=O)NCCCCC2NC(=O)C(CC(N)=O)NC(=O)C(CC(=O)O)NC(=O)C(Cc3cnc[nH]3)NC(=O)C(Cc3ccccc3)NC(=O)C(C(C)CC)NC(=O)C(CCCN)NC2=O)C(C)CC)CS1 (stereo not drawn) (cyclo(DNK([Ile-Glu-Leu-X1])[Orn]IFH); configuration not given here)	inactive
COc1ccc(Cl)cc1NC(=O)Cn1c(=O)c2ccccc2n2nncc12	inactive
Cc1ccc(CNC(=O)Cn2c(=O)ccc3cc(S(=O)(=O)N4CCCC4)ccc32)cc1	inactive
CCc1ccccc1NC(=O)Cn1c(=O)n(-c2cccc(C)c2)c(=O)c2c1c1cc(OC)ccc1n2C	inactive
CCOc1ccc(NS(=O)(=O)c2ccc(N)cc2)nn1	inactive
Cc1ccc(-c2nnc(SCc3ccccc3C)o2)cc1	inactive
O=C(/C=C/c1cccc(F)c1)NC1CC1	inactive
CCOC(=O)c1ccccc1NC(=O)CCc1c(C)nc2c(c1C)c(=O)n(C)c(=O)n2C	inactive
Cc1cc(C)cc(NC(=O)Cn2c(=O)c3ccccc3n3nncc23)c1	inactive
FCOC(C(F)(F)F)C(F)(F)F	inactive
COc1ccccc1N1CCN(c2ncnc3onc(-c4ccc(F)cc4)c23)CC1	inactive
Cc1ccc(C)c(N2CCN(S(=O)(=O)c3ccc4c(c3)C(C(C)C)C(=O)N4)CC2)c1 (stereo unspecified)	inactive
NCCCCC(N)C(=O)O (stereo unspecified)	inactive
Cn1c(=O)nc2n(-c3ccc(Br)cc3)c3cccc(Cl)c3cc-2c1=O	inactive
Cc1ccc(-n2nnnc2CNC(=O)c2ccccc2C)cc1C	inactive
COc1ccc(NC(=O)Cn2c(=O)n(Cc3ccc(C(=O)NCc4ccccc4Cl)cc3)c(=O)c3ccccc32)cc1	inactive
Cc1cccc(NC(=O)CSc2nc3c([nH]c4ccccc43)c(=O)n2-c2cc(C)cc(C)c2)c1	inactive
CC1(C)OC2CC(=O)OC[C@@]23C1CC(=O)[C@]1(C)C3CC[C@@]2(C)C(c3ccoc3)OC(=O)C3O[C@@]321 (stereo partly specified)	inactive
Cc1ccc(C(=O)CSc2nc(-c3ccccc3)nc3c2CCCC3)c(C)c1	inactive
